Bioassay records (PubChem)
KB-3-1 tox: KB-3-1 parental cell cytotoxicity; Potency, µM (titrated, usually from 46.1 µM), usual class: cytotoxic; 400,000 tested, 1.4% active; AID 1347075; KB-3-1 viability, CellTiter-Glo ATP luminescence, 72 h; note: % is set by controls: 0 for no effect and ±100 for the full control effect; nearly all actives have a fitted effect of over 60% in size
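Here the drug-naive KB-3-1 line serves as comparator for MDR sub-line selectivity; cells received compound titrations, 72 h at 37 °C, then CellTiter-Glo readout.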
SW480 rereplic: inducers of DNA re-replication in SW480 colon cancer cells; SW480 DNA re-replication, Hoechst DNA content imaging, 48 h; Potency, µM (titrated, usually from 46.1 µM), without a hit: at the top dose re-replication activation, most hits filed as activators; 340,000 tested, 1.8% active; note: % of control where 0% means no effect; nearly all actives have a fitted effect of over 55% in size
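Compounds, transferred as 23 nL by pin tool, were incubated with cells for 48 hr; DNA content per nucleus was then quantified by Hoechst staining and fluorescence plate imaging.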
KB-V1 cytotox: kills drug-selected multidrug resistant KB-V1 cells | Potency, µM (top dose mostly 46.1 µM), hits mostly cytotoxic | 400,000 tested, 3.4% active | KB-V1 MDR cells viability, CellTiter-Glo, 72 h; note: % is set by controls: 0 for no effect and ±100 for the full control effect; nearly all actives have a fitted effect of over 60% in size
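Drug-selected KB-V1 cells, grown in DMEM lacking phenol red with 10% FBS, receive compound titrations; after three days at 37 degrees C, surviving cell ATP is quantified by CellTiter-Glo luminescence and responses normalized and curve-fitted.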
ELG1 repair inh: blocks ELG1-dependent DNA repair in HEK293T cells. AID 504467. 330,000 tested, 2.3% active. HEK293T ELG1-luciferase reporter, luminescence, 16 h; DNA damage induced by 5-fluorouridine. Potency, µM (doses to about 46.1 µM), inactives show top-dose activity change, negative = inhibition, hits mostly inhibitors; note: % is set by controls: 0 for no effect and ±100 for the full control effect; nearly all actives have a fitted effect of over 55% in size
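HEK293T cells expressing luciferase-tagged ELG1 (2,000/well) received 5-Fluorouridine plus compound or DMSO for 16 hr at 37 °C. Luciferase was read by ONE-Glo luminescence after 30 min at room temperature.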
MCF10A rereplic: DNA re-replication induction in MCF 10a cells | MCF 10A DNA re-replication, Hoechst nuclear intensity, 48 h | Potency, µM (highest dose often 46.1 µM), inactives show top-dose activity, positive = re-replication, actives largely listed as activators | 350,000 tested, 2.9% active; note: % of control where 0% means no effect; nearly all actives have a fitted effect of over 50% in size
The depositor's hits bear a star; i = inactive; ? = inconclusive; nt = no result given; [ ] = dose if it differs, or a comment. A selection: hits, their analogues and other compounds. The true share with any hit is near 8.2%. Calls come from the whole dose curve; as a rule, active = well fitted curve in the direction sought with a large enough effect; inconclusive = small, poorly fitted or top-dose-only effect, or another doubt; inactive = no such curve, though single readings can be large; an effect the other way counts as inactive or inconclusive. Potency is the fitted concentration of half-maximal effect.

SMILES | KB-3-1 tox | SW480 rereplic | KB-V1 cytotox | ELG1 repair inh | MCF10A rereplic
O=C(Cc1cccc2ccccc12)N/N=C/c1ccc2cccc(O)c2n1 | i | 10.9% | ? | -6.2% | ?
COCCn1c(SCc2cccc([N+](=O)[O-])c2)nc2ccccc2c1=O | i | -7.3% | 11.6µM* | -21.2% | 9.2%
N=c1c2c(-c3ccccc3)c(-c3ccccc3)n(Cc3ccco3)c2ncn1Cc1ccco1 | 16.4µM* | 2.4% | ? | -3.6% | ?
OCCCNc1ncnc2c1ncn2[C@H]1CN(Cc2ccc3c(c2)OCO3)C[C@@H](CO)O1 | i | nt | i | nt | nt
C=C(CN(C)C)C(=O)c1ccc(OC2OC(COC(C)=O)C(OC(C)=O)C(OC(C)=O)C2OC(C)=O)cc1 (centres undefined) | ? | 5.8µM* | ? | nt | ?
Cc1cc(NC(=O)/C=C/c2cccc(Cl)c2)n(-c2nc3ccccc3[nH]2)n1 | ? | ? | ? | ? | 20.6µM*
CCOC(=O)CNC(=O)C1COc2ccccc2O1 (centres undefined) | i | -10.9% | i | 0.0% | -0.3%
CC1CCN(C(=O)CSc2nnc(-c3cc4ccccc4cc3O)n2Cc2ccco2)CC1 | ? | 15.4% | 3.66µM* | ? | 7.2%
COc1ccc(NC(=O)N2c3ccc(OC)cc3C(C)=CC2(C)C)cc1 | i | -58.1% | ? | ? | 20.6µM*
COc1cccc(C(C2=C(O)CC(C)(C)CC2=O)C2C(=O)CC(C)(C)CC2=O)c1 (centres undefined) | i | 0.5% | i | ? | -3.1%
Cc1nc(SCC(=O)N2c3ccccc3NC(=O)CC2C)c2c(C)c(C)sc2n1 (centres undefined) | i | -20.3% | i | -20.9% | ?
C=C(C)Cn1c(SCC(=O)c2ccc(Br)cc2)nc2sc3c(c2c1=O)CCCC3 | i | nt | i | nt | nt
COC(=O)[C@H](CC(C)C)N(Cc1ccccc1)S(=O)(=O)N(Cc1ccccc1)[C@@H](CC(C)C)C(=O)OC | ? | -5.2%[9.22 µM] | ? | -10.5% | ?
C#CCOc1ccc(C2C3=C(CC(C)(C)CC3=O)N(CC(=O)O)C3=C2C(=O)CC(C)(C)C3)cc1OC | i | -4.7% | i | 1.8% | -1.0%
Cc1ccc(C)c(S(=O)(=O)N2CCCCC2CCNC(=O)C(=O)NCc2ccco2)c1 (centres undefined) | ? | ? | 9.2µM* | ? | ?
CN(C)CCN(C)C1CN(C2CCCC2)S(=O)(=O)C1 (centres undefined) | i | nt | i | nt | nt
COc1ccc(-c2noc(CNC(=O)CCN3C(=O)[C@H]4CC=CC[C@H]4C3=O)n2)cc1 | i | -12.1% | i | 12.4% | 4.7%
Cc1cnccc1CN(C)Cc1cn(C)nc1-c1cccc(Cl)c1 | i | 4.4% | ? | 12.3% | ?
N#Cc1cc([N+](=O)[O-])ccc1NC(=O)COC(=O)C12CC3CC(CC(C3)C1)C2 | nt | nt | nt | 10.3µM* | nt
C[N+]1(CCCCSc2ccc(O)cc2)CCCCC1 | 18.4µM* | 5.6% | i | -1.6% | 21.1%
COC(=O)[C@]12CCCCC=C1N(CCc1ccc(OC)c(OC)c1)C(=O)[C@H](CC(=O)NCc1cccc3ccccc13)C2 | i | nt | 20.6µM* | nt | nt
Cc1ccc(NC(=O)/C=C/c2ccco2)cc1F | ? | nt | i | nt | nt
O=C(Nc1ccc(Cl)cc1)C1CCCCN1S(=O)(=O)c1ccccc1 (centres undefined) | 23.1µM* | ? | 3.66µM* | 0.0% | ?
COc1ccc(Cc2nnc(SCC(=O)c3ccc(OC)cc3)o2)cc1 | i | -20.3% | i | ? | 6.51µM*
O=C(NC(=S)NCc1ccccc1)c1ccccc1 | i | -0.4% | i | 3.1% | 2.8%
COc1ccc(/C=C/C(=O)NC(=S)NCCc2ccc(OC)c(OC)c2)cc1 | i | 10.3µM* | ? | -2.3% | ?
